# Screening results: PubChem BioAssay, National Center for Advancing Translational Sciences (NCATS)
# Hits are enriched below; roughly 7.5% of the tested compounds scored in any of these assays.
# ELG1 DNA repair = inhibitors of ELG1-dependent DNA repair in HEK293T cells | AID 504467 | HEK293T ELG1-luciferase reporter, luminescence, 16 h; DNA damage induced by 5-fluorouridine | Potency, µM (doses to about 46.1 µM), hits mostly inhibitors | 330,000 compounds, 2.3% hits; also: nearly all actives have a fitted effect of over 55% in size
#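 Luminescence from the luciferase reporter, measured 30 min after ONE-Glo reagent at room temperature, was the read-out. Beforehand, 2,000 cells per well were exposed for 16 hr at 37 °C to 5-fluorouridine together with compound or vehicle.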
# RORg inh = blocks mouse ROR gamma transcriptional activity. P51450. Drosophila S2 Gal4-RORgamma UAS-luciferase reporter, 20 h. Potency, µM (titrated, usually from 53.6 µM), usual class: inhibitors. 310,000 compounds, 5.4% hits; also: nearly all actives have a fitted effect of over 60% in size
#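 Schneider cells (Drosophila), stable Gal4 DBD–ROR gamma + UAS-luc; 1 hr cmpd preincubation; Cu2+ induction 700 uM final; 20 hr ambient; luminescence.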
# B2AR arrestin = agonists driving beta-arrestin recruitment to human beta2-adrenergic receptor. P07550. beta-arrestin recruitment to beta2AR, cell-based reporter. Potency, µM (series often up to 46.1 µM), usual class: activators. 330,000 compounds, 0.02% hits. AID 492947; also: nearly all actives have a fitted effect of over 65% in size
# TSHR antagonist = blocks TSH signaling through the human TSH receptor; P16473; activity change, negative = inhibition, % at 11.5 µM; 330,000 compounds, 0.2% hits; TSHR-expressing cells, TSH-stimulated cAMP HTRF, 2 h; stronger effect = lower value; AID 504810;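 active = activity change below a set negative limit, meaning inhibition stronger than a set level, cut at about -70% in these data; inconclusive = activity change between two set negative limits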
# Target sequence (P16473 whole entry, looked up): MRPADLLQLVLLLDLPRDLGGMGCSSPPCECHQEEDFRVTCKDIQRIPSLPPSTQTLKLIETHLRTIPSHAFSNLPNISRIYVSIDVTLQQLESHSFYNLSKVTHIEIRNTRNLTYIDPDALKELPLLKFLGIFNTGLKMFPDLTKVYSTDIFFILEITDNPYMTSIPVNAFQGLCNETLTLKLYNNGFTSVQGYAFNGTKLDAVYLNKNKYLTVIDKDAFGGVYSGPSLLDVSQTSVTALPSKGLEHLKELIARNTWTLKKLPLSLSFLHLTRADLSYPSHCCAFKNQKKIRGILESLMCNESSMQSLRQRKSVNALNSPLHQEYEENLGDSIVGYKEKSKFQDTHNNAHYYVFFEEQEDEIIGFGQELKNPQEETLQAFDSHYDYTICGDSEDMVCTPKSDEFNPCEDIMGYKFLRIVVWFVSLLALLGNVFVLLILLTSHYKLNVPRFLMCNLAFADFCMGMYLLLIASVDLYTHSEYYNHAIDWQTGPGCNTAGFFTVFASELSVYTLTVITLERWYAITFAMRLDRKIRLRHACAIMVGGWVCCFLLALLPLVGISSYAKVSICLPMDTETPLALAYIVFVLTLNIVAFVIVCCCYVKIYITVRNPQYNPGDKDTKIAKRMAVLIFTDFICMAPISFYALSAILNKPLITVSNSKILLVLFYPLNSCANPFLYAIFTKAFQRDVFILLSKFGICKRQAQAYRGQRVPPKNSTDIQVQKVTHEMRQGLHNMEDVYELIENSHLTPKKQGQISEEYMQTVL
#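 Freshly harvested TSHR cells receive pin-tooled compound, then EC80 TSH at 4nM final. After 2 hours at 37 deg C, antibody in lysis buffer and cAMP-d2 are added; 30 minutes at ambient temperature precede the HTRF read.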
# Gal4-VP16 FLuc = Gal4-VP16 reporter inhibition counter-screen; Drosophila S2 Gal4-VP16 UAS-luciferase, luminescence, 20 h; AID 2546; Potency, µM (titrated, usually from 53.6 µM), hits mostly inhibitors; 310,000 compounds, 3.5% hits;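 also: Gal4-VP16 expression switched on by copper sulfate through the metallothionein promoter; nearly all actives have a fitted effect of over 50% in size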
# Numbers stand for hits; – = inactive; ? = inconclusive; · = not tested or not shown; [ ] = dose if it differs, or a comment. Unless noted, calls follow the shape of the dose curve; as a rule, active = well fitted curve in the direction sought with a large enough effect; inconclusive = small, poorly fitted or top-dose-only effect, or another doubt; inactive = no such curve, though single readings can be large; an effect the other way counts as inactive or inconclusive.
SMILES,ELG1 DNA repair,RORg inh,B2AR arrestin,TSHR antagonist,Gal4-VP16 FLuc
COc1ccc(-c2sc3ccccc3c2C#CCO)cc1,–,–,–,–,–
CCOc1ccc(C(C)NC(=S)NCc2ccc(Cl)cc2)cc1 (stereo unspecified),?,0.79µM,–,–,13µM
O=C(C1=C[C@@H](c2ccc3c(c2)OCO3)C[C@@H](OCc2ccc(CO)cc2)O1)N1CCOCC1,–,–,–,–,–
CN1C(=O)c2cccc(NCCCCCCN3C(=O)c4ccccc4C3=O)c2C1=O,14.6µM,–,–,–,–
COc1cc(C(=O)N/N=C/c2cn(Cc3ccccc3)c3ccccc23)ccc1O,–,13µM,–,–,?
COc1ccccc1N1CCN(C(=O)CSc2nnc3c4ccccc4nc(Cc4ccccc4)n23)CC1,9.2µM,–,–,–,–
O=C(/C=C/c1ccccc1)NC(=S)N1CCSCC1,–,7.94µM,–,–,10µM
CS(=O)(=O)N1CCc2cc(S(=O)(=O)Nc3ccc4c(c3)OCCO4)ccc21,?,?,–,–,17.8µM
C=CCN(c1ccccc1OC)S(=O)(=O)c1ccc(Cl)c(C(=O)Nc2ccc(N3CCOCC3)cc2)c1,7.3µM,–,–,–,–
Cc1cccc(NC(=S)NCC2CCCO2)c1 (stereo unspecified),–,?,–,–,?
CCS(=O)(=O)c1ncc(Cl)c(C(=O)Nc2ccc(S(=O)(=O)N3CCC(C)CC3)cc2)n1,?,3.2µM,–,-78,4.5µM
CCOC(=O)c1c(C)nc2c(c1-c1ccccc1)C(=O)c1ccccc1-2,?,–,–,–,–
CCN(CC)S(=O)(=O)c1ccc2oc(SCC(=O)NC3CC3)nc2c1,?,–,–,–,–
CN(C)C=Nc1ncc2c3ccccc3n(CCN(C)C)c2c1C#N,6.5µM,–,–,–,?
COc1cc(OC)c(C(=O)OCCCOC(=O)c2cc(OC)c(OC)cc2OC)cc1OC,12µM,7.9µM,–,–,10µM
CC(C)NC(=S)N=Nc1c(O)[nH]c2ccc([N+](=O)[O-])cc12,–,–,–,–,–
Cn1c(SCC(=O)NCc2ccccc2)nc2c([nH]c3ccccc32)c1=O,–,–,–,–,–
Cc1c(O)ccc2c(CC(=O)N[C@@H](Cc3ccc(O)cc3)C(=O)O)cc(=O)oc12,–,–,–,–,–
CCOC(=O)CSc1nc2sc3c(c2c(=O)n1-c1ccc(C)cc1)CCN(C)C3,–,–,–,–,–
C=CC[C@@H]1C=C[C@H](O/N=C\[C@@H](C)[C@H](OCc2ccccc2)C(C)C)[C@H](CO)O1,·,–[10 µM],·,·,–[10 µM]
Cc1cccc(-n2c(C)cc(/C=N/n3cnnc3)c2C)c1,–,?,–,–,20µM
O=C(CSc1nnc(-c2ccccc2)c(-c2ccccc2)n1)NCc1ccco1,23µM,–,–,–,–
Cc1cccc(N=Nc2c(C)nn(-c3ccccc3)c2N)c1C,?,2.51µM,–,–,?
COC(=O)[C@H](Cc1ccccc1)NC(=O)O[C@@H]1C(=O)c2ccc(OC)cc2O[C@H]1c1cccc(C(F)(F)F)c1,·,–,·,·,–
CCCCC(C=O)CC (stereo unspecified),·,–,·,·,–
SMILES,ELG1 DNA repair,RORg inh,B2AR arrestin,TSHR antagonist,Gal4-VP16 FLuc
Cc1ccc(C(NC(=O)N2CCOCC2)=C(Cl)Cl)cc1F,–,22µM,–,–,2.2µM
Oc1ccc(/C=N/NC(=S)Nc2cccnc2)c(O)c1,–,–,–,–,?
Cc1nnsc1S(=O)(=O)c1ccccc1,–,–,–,–,–
CC1=CC(C)(C)N(C(=O)CN2C(=O)c3ccccc3C2=O)c2ccc(C)cc21,?,?,–,–,20µM
COc1ccc(C(=O)Nc2ccc3nc(N4CCN(C)CC4)cc(C)c3c2)c(OC)c1,–,?,–,–,–
CCCCC(C(=O)NC1CCCC1)N(C(=O)c1snc(C(N)=O)c1N)c1ccc(C)cc1 (stereo unspecified),–,–,–,–,–
O=C(CNC(=O)c1ccccc1)N/N=C/c1ccc([N+](=O)[O-])o1,?,–,–,–,18µM
CCCC(=O)NC(c1ccc(N(C)C)cc1)c1ccc2cccnc2c1O (stereo unspecified),?,2.5µM,–,–,2.8µM
Cc1ccccc1N(Cc1cc(=O)[nH]c2ccccc12)C(=O)CCl,10µM,?,–,–,–
O=C(Nc1ccccc1)C1=C(c2ccccc2)S(=O)(=O)CCS1(=O)=O,?,0.89µM,–,?,2.2µM
CCOC(=O)c1c(-c2ccccc2)nc2ccc(C)cn12,?,?,–,–,–
COc1ccc(-c2csc(NC(=O)Cc3ccccc3F)n2)cc1OC,16µM,–,–,–,–
